Reference: the supplement of paper PMC9477273

Test system: DRIVER-selected RNA biosensor (aptazyme) pool
Assay: maximum fold change of ribozyme cleavage across biosensor pool versus no-compound control; higher = stronger biosensor response (ligand inhibits cleavage)
Conditions: 10 µM
Procedure, shortened: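 CleaveSeq on a pool of 1,730 array-resynthesized ribozyme biosensors, T7-transcribed at 37°C for 15–30 min with 9 mM rNTPs and one compound at 10 µM (added from 10x DMSO stock), then reverse-transcribed at 50°C. Cleaved and uncleaved products were PCR-barcoded and counted by Illumina sequencing. Fold change of cleavage is the ratio of cleaved:uncleaved read fractions against a no-compound condition, corrected with reference sequences; the value is the maximum over all biosensors.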

For `O=C(c1cc(-c2ccccc2)n[nH]1)N1CCc2ccccc2C1`, which maximum fold change is on record?
The maximum fold change was 4.06.

Which maximum fold change does the source give for `Cn1c(-c2ccc3c(c2)OCO3)cnc1NCc1cc(Br)ccc1F` here?
The maximum fold change was 3.3.

With `CCOC(=O)c1cnc(SCc2cccc(C)c2)nc1N` as the compound, how does the maximum fold change read?
The maximum fold change was 7.72.

Which maximum fold change does the source give for `COc1cc(C(=O)N(Cc2ccccc2F)C2CCS(=O)(=O)C2)cc(OC)c1OC` (stereo not drawn) here?
Its maximum fold change is 2.18.

For `CN(Cc1ccccc1)C(=O)CCc1nc(CN2CCN(C(=O)c3noc4c3CCCC4)CC2)no1`, which maximum fold change is on record?
Its maximum fold change is 4.1.

With `c1sc2c(c1CN1CCC3(CC1)OCCO3)CCCC2` as the compound, how does the maximum fold change read?
Its maximum fold change is 2.61.

With `CC1=C(C(=O)NCCC2=CCCCC2)C2(CCC(C)CC2)OC1=O` (stereo not drawn) as the compound, how does the maximum fold change read?
Its maximum fold change is 2.79.

How did the maximum fold change turn out when `O=C(NCc1ccco1)c1ccccc1Br` was run?
Its maximum fold change is 2.5.

With `CCOC(=O)c1cnc2c(C)c(Cl)ccc2c1NCCCN1CCOCC1` as the compound, how does the maximum fold change read?
Its maximum fold change is 12.1.

Which maximum fold change does the source give for `O=C(c1ccccc1O)N1CCOCC1` here?
The maximum fold change was 1.99.

How did the maximum fold change turn out when `COc1cc(-c2nc3n(n2)C(c2ccncc2)C(C(N)=O)=C(C)N3)cc(OC)c1OC` (stereo not drawn) was run?
Its maximum fold change is 2.35.

`CC12CCC(C(=O)O)(c3nc4ccc5ncccc5c4nc31)C2(C)C` (stereo not drawn) was tested. Which maximum fold change did it give?
The maximum fold change was 2.74.

Which maximum fold change does the source give for `Cc1oc(-c2ccccc2F)nc1CS(=O)(=O)CC(=O)N1CCC(Cc2ccccc2)CC1` here?
The maximum fold change was 4.04.
